From PubChem BioAssay come the findings set out here.

Broadly, the viability is a read-out of living cells in per cent, often relative to untreated cells. As a reminder, the inhibition is the drop in the measured response relative to a control, in per cent.

“And” between values parts separate entries of the source, which are not always exact repeats. Equal values may be shown once. The source made the active and inactive calls.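 How the source made its calls, unless noted: active means normalized viability below 100% at a tested concentration; inactive means the rest.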

Test [1] in a line: liver-stage malaria parasite growth inhibition, primary screen, cell-based, HepG2, luciferase luminescence, HepG2 viability (AID 624349; in the data active means parasite load remaining mostly below about 12%, no sharp cut-off; inactive means mostly above about 10%;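 further: 100% = mean of DMSO negative control wells on the same plate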). The note with it: P. berghei liver stage in HepG2, luciferase luminescence, concentration not given here; parasite load remaining: stronger effect = lower value; viability: measured here: HepG2 viability without parasites.
Test [2] concerns the target 6-phosphogluconate dehydrogenase, decarboxylating (Homo sapiens) (UniProt P52209). Briefly: 6PGD enzyme inhibitors, primary screen, biochemical, human, recombinant enzyme, NADPH absorbance (AID 1159550;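 active means at least 20% inhibition of 6-phosphogluconate dehydrogenase activity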). The following applies: recombinant 6PGD, NADPH absorbance 341 nm; at 10 µM; stronger effect = higher value.
Test [3] can be described thus: sensitizers of A549 cells to miR-34 induction, primary screen, imaging, A549 dox-inducible miR-34, nuclei and caspase counts (AID 1347080;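 active means compounds whose cell count with miR-34 switched on is under 0.7 times the count with it off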). The note with it: A549 miR-34 inducible, Hoechst nuclei count, 48 h.
Test [4] is described as follows: survival rescue of mitochondrial mutant cells in low glucose, primary screen, MELAS cybrids, Rieske KO mouse fibroblasts, CellTiter-Glo (AID 1508586;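 active means mean z-score across replicates of 1.96 or higher in either the MELAS or the Rieske mutant cell line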;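 further: z relative to plate mean and SD of compound and empty wells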). A general note: ATP-based viability assays read luminescence as a measure of living cells.
Test [5] deals with NAD(+) hydrolase SARM1 (Homo sapiens) (UniProt Q6SZW1). The test is described as follows: SARM1 TIR NADase inhibitors, cell lysate, NAD-Glo luminescence (AID 1508614;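 active means compound whose remaining NAD level is above about 45 nM, limit read from the data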). The following applies: SAM-TIR HEK293T lysate NADase, at 1 µM, stronger effect = higher value.
NAD(+) hydrolase SARM1 (Homo sapiens), sequence (Q6SZW1 whole entry, looked up, the tested form may be a part): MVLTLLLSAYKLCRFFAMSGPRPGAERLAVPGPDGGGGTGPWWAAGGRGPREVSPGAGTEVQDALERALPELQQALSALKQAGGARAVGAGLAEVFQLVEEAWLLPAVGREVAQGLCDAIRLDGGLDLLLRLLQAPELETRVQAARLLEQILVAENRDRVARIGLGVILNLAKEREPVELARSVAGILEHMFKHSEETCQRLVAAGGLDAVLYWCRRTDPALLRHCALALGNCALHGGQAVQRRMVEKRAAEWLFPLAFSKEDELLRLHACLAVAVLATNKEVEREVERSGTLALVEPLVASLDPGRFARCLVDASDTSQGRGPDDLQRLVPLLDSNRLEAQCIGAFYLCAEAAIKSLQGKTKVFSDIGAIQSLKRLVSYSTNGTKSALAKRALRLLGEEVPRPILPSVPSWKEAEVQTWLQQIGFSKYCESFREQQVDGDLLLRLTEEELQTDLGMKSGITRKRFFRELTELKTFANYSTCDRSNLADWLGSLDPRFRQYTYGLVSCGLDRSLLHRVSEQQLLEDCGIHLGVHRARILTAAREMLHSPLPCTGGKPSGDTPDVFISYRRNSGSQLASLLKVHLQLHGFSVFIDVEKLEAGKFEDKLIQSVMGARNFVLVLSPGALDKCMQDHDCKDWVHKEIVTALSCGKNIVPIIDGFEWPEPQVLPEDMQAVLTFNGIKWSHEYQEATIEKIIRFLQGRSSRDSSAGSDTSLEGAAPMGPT
For test [6], the target named is Mitogen-activated protein kinase 7 (Homo sapiens) (UniProt Q13164). Briefly: ERK5 transactivation activators in reporter cells, primary screen, cell-based, HTS (AID 1508626;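 active means luciferase signal above three times the same-plate solvent-only control wells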;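 further: luciferase driven by Gal4-ERK5 fusion binding five Gal4 sites before minimal TATA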). The note with it: HeLa Gal4-ERK5 transactivation, 18 h, at 5 µM, stronger effect = higher value.
Mitogen-activated protein kinase 7 (Homo sapiens), sequence (Q13164 whole entry, looked up, the tested form may be a part): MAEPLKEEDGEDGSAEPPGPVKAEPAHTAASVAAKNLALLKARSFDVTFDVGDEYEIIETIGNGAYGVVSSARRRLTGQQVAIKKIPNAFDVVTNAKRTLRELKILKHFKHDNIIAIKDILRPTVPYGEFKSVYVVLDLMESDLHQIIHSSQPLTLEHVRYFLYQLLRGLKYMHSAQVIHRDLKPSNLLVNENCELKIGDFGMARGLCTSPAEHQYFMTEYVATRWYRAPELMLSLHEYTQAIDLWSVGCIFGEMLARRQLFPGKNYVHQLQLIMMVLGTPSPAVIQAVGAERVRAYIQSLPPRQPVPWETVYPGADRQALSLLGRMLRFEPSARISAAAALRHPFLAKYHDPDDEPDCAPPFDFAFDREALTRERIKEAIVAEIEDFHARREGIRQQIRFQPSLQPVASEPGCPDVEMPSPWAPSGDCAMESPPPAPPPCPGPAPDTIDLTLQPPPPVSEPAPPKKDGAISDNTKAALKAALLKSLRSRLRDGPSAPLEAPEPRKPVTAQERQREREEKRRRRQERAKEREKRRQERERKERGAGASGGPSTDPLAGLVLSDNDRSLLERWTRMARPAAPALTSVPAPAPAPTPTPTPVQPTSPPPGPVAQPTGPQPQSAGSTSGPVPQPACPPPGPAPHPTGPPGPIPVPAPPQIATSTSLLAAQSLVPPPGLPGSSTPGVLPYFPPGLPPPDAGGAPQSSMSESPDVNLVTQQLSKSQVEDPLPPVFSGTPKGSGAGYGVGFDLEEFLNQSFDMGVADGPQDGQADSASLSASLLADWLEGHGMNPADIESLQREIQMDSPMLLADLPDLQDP
Test [7] can be described thus: viability rescue of complex I mutant cybrids, primary screen, cell-based, galactose medium, ATP luminescence (AID 1645843;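 active means z-score of at least 1.8 in each of two replicates, scored against plate mean and spread of sample wells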;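 further: positive z means more ATP and so rescue of galactose-driven cybrid death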). The following applies: complex I mutant cybrid cells, 72 h, stronger effect = higher value.
Test [8] has as its system Hepatitis C virus NS3 helicase. Briefly: HCV NS3 helicase inhibitors, primary screen, biochemical, fluorescence polarization, NIH Clinical Collection (AID 743270; call rule not given here). The note with it: NS3 helicase binding to Cy5-dT15 DNA, stronger effect = higher value, concentration not given here. In general terms: Fluorescence polarisation rises when a labelled molecule tumbles more slowly, as on binding a larger partner.

Test [9] in a line: modulation of C. elegans fzo-1 (AID 1259413; call rule not given here;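 further: fzo-1 mutant C. elegans worms in liquid wells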). The following applies: C. elegans fzo-1 modulator screen, mean read-out; stronger effect = higher value.
Test [10] in a line: differential killing of epithelial or mesenchymal cells, primary screen, imaging, PC-3E GFP, TEM4-18 mCherry, co-culture (AID 1345086;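 active means compounds killing one labelled cell type while sparing the other, by normalised counts and ratio limits, not self-fluorescent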;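 on all read-outs here: cells exposed to compound for 72 h before imaging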;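 on red/green cell ratio (normalised): normalised mesenchymal count divided by normalised epithelial count so high means epithelial killing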). The following applies: imaging cell counts, at 1 µM; for red/green cell ratio (normalised): actives lie on both sides, counts scaled to control wells, 1 = unselective.
Test [11] is described as follows: ovarian cancer cell viability with rucaparib, profiling panel, oncology-focused library, rucaparib conditional (AID 1508598). The following applies: patient-derived ovarian cancer cells, CellTiter-Glo viability, 144 h, stronger effect = lower value.
[12] abbreviates: stronger effect = lower value, cell number ratio, induced over uninduced.
[13] abbreviates: measured here: relative caspase fold change +Dox/-Dox.
[14] abbreviates: measured here: total cells with miR-34 induction, stronger effect = lower value.
Where [15] appears, read: measured here: total cells without miR-34 induction.
[16] abbreviates: MELAS cybrid survival, CellTiter-Glo 48 h, stronger effect = higher value.
[17] abbreviates: Rieske KO mouse fibroblast survival, CellTiter-Glo 72 h.
Where [18] appears, read: measured here: epithelial PC-3E GFP cell survival.
Where [19] appears, read: measured here: mesenchymal TEM4-18 mCherry cell survival.

6-phosphogluconate dehydrogenase, decarboxylating (Homo sapiens), sequence (P52209 whole entry, looked up): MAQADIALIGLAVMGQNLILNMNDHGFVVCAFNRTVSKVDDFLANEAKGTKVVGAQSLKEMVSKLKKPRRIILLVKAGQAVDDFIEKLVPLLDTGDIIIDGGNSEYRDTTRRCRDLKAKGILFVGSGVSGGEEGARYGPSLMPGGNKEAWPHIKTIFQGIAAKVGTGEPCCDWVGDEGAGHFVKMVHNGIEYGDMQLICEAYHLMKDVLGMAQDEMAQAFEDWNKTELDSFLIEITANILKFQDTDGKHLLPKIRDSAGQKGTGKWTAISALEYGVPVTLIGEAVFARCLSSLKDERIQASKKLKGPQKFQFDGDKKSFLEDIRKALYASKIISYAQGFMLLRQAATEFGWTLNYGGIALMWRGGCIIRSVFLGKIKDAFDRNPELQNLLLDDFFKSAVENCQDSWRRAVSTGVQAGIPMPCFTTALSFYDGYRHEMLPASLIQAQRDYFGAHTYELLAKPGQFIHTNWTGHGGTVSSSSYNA

Consider `COc1ccc(C[C@H](N)C(=O)N[C@H]2[C@@H](O)[C@H](n3cnc4c(N(C)C)ncnc43)O[C@@H]2CO)cc1`, for which the parasite load remaining in test [1] was -0.025% (inactive) and -0.34% (inactive). Besides, in test [1], the viability is 17.9% and 1%. In addition, the inhibition in test [2] was -10.2% (inactive). Further, the fold change in test [3] (setting [12]) is 1.03 (inactive) and 1.04 (inactive); in test [3] (setting [13]) it was 1.77 and 0.862. Also, the cell count is 1000 and 950 in [3] (setting [14]); 976 and 910 in [3] (setting [15]). For the same compound, the z-score in test [4] (setting [16]) is 0.777 (inactive); in test [4] (setting [17]), -0.707; in [7] it was -2.25 (inactive). The remaining NAD in test [5] is 10 nM (inactive). The luciferase signal in test [6] is 244 AU (inactive).
Take `CC(C)C1COc2cc3oc(=O)ccc3cc2O1` (configuration not stated): the inhibition in test [2] is 3.83% (inactive).
With `CCc1ccc(CCOc2ccc(CC3SC(=O)NC3=O)cc2)nc1` (configuration not stated), the values for the inhibition in test [8] and in test [2] were 0.4% (inactive) and 6.81% (inactive), respectively. Moreover, the mean signal in [9] was 259 (inactive). Also, in test [10], the red/green cell ratio (normalised) was 1.07 (inactive). Further, the normalised cell number in test [10] (setting [18]) was 1.18; in [10] (setting [19]), 1.27. The viability was 119% (inactive) in test [11] (at 0.000305 µM, OCI-C5x cells, with rucaparib 10 µM, 100% = cells with rucaparib alone); 118% (inactive) in test [11] (at 0.000305 µM, OCI-C5x cells, without rucaparib); 88.4% (active) in test [11] (at 0.000305 µM, OCI-P5x cells, with rucaparib 20 µM, 100% = cells with rucaparib alone); 95.9% (active) in [11] (at 0.000305 µM, OCI-P5x cells, without rucaparib); 120% (inactive) in [11] (at 0.00122 µM, OCI-C5x cells, with rucaparib 10 µM, 100% = cells with rucaparib alone); 116% (inactive) in [11] (at 0.00122 µM, OCI-C5x cells, without rucaparib). For the same compound, the viability was 97.3% (active) in [11] (at 0.00122 µM, OCI-P5x cells, with rucaparib 20 µM, 100% = cells with rucaparib alone); 100% (inactive) in [11] (at 0.00122 µM, OCI-P5x cells, without rucaparib); 108% (inactive) in [11] (at 0.00488 µM, OCI-C5x cells, with rucaparib 10 µM, 100% = cells with rucaparib alone); 126% (inactive) in test [11] (at 0.00488 µM, OCI-C5x cells, without rucaparib); 102% (inactive) in [11] (at 0.00488 µM, OCI-P5x cells, with rucaparib 20 µM, 100% = cells with rucaparib alone); 105% (inactive) in test [11] (at 0.00488 µM, OCI-P5x cells, without rucaparib). In addition, the viability in test [11] (at 0.0195 µM, OCI-C5x cells, with rucaparib 10 µM, 100% = cells with rucaparib alone) is 120% (inactive); in test [11] (at 0.0195 µM, OCI-C5x cells, without rucaparib), 126% (inactive); in [11] (at 0.0195 µM, OCI-P5x cells, with rucaparib 20 µM, 100% = cells with rucaparib alone), 105% (inactive); in test [11] (at 0.0195 µM, OCI-P5x cells, without rucaparib) it was 104% (inactive); in test [11] (at 0.0781 µM, OCI-C5x cells, with rucaparib 10 µM, 100% = cells with rucaparib alone), 124% (inactive); in test [11] (at 0.0781 µM, OCI-C5x cells, without rucaparib), 113% (inactive). For the same compound, the viability was 101% (inactive) in [11] (at 0.0781 µM, OCI-P5x cells, with rucaparib 20 µM, 100% = cells with rucaparib alone); 110% (inactive) in test [11] (at 0.0781 µM, OCI-P5x cells, without rucaparib); 105% (inactive) in test [11] (at 0.313 µM, OCI-C5x cells, with rucaparib 10 µM, 100% = cells with rucaparib alone); 115% (inactive) in test [11] (at 0.313 µM, OCI-C5x cells, without rucaparib); 103% (inactive) in [11] (at 0.313 µM, OCI-P5x cells, with rucaparib 20 µM, 100% = cells with rucaparib alone); 113% (inactive) in test [11] (at 0.313 µM, OCI-P5x cells, without rucaparib). Besides, the viability in test [11] (at 1.25 µM, OCI-C5x cells, with rucaparib 10 µM, 100% = cells with rucaparib alone) is 111% (inactive); in test [11] (at 1.25 µM, OCI-C5x cells, without rucaparib), 123% (inactive); in test [11] (at 1.25 µM, OCI-P5x cells, with rucaparib 20 µM, 100% = cells with rucaparib alone), 104% (inactive); in [11] (at 1.25 µM, OCI-P5x cells, without rucaparib), 118% (inactive); in [11] (at 5 µM, OCI-C5x cells, with rucaparib 10 µM, 100% = cells with rucaparib alone), 105% (inactive); in test [11] (at 5 µM, OCI-C5x cells, without rucaparib), 123% (inactive). Also, the viability in test [11] (at 5 µM, OCI-P5x cells, with rucaparib 20 µM, 100% = cells with rucaparib alone) is 103% (inactive); in test [11] (at 5 µM, OCI-P5x cells, without rucaparib) it was 111% (inactive). Also, in test [5], the remaining NAD was 10 nM (inactive). The luciferase signal in test [6] was 48 AU (inactive). Further, in [7], the z-score is 0.365 (inactive) and 1.53 (inactive).
Consider `COC(=O)C[C@H]1C(C)(C)C(OC(C)=O)[C@]2(O)C=C3C4CC(=O)O[C@@H](c5ccoc5)[C@]4(C)CCC3[C@@]1(C)C2=O` (some centres not stated), for which the inhibition in [2] was -4.04% (inactive).
As to `Nc1ncnc2c1ncn2[C@@H]1O[C@H](CO)[C@@H](O)[C@@H]1O`, the figures for the inhibition in [8] and in test [2] were -4.09% (inactive) and -15.7% (inactive), respectively. Also, the mean signal in [9] is 237 (inactive). For the same compound, the red/green cell ratio (normalised) in test [10] was 0.96 (inactive). For the same compound, the figures for the normalised cell number in test [10] (setting [18]) and in test [10] (setting [19]) were 0.99 and 0.95, respectively. The fold change was 0.95 (inactive) and 0.835 (inactive) and 0.86 (inactive) in test [3] (setting [12]); 2.09 and 4.39 and 1.09 in [3] (setting [13]). Further, the cell count in test [3] (setting [14]) is 9780 and 10000 and 8360; in test [3] (setting [15]), 10300 and 12000 and 9720. The z-score in test [4] (setting [16]) is -2.73 (inactive) and -2.26 (inactive); in [4] (setting [17]) it was 0.559 and 1.92; in [7] it was -1.35 (inactive) and 1.67 (inactive). Moreover, the remaining NAD in test [5] is 10 nM (inactive). Further, the luciferase signal in test [6] is 160 AU (inactive).
As for `COc1ccc2c(=O)ccoc2c1`, the inhibition in test [2] was -1.53% (inactive).
Turning to `CCC(=O)OCC(=O)[C@@]1(OC(=O)CC)[C@@H](C)CC2C3CCC4=CC(=O)C=C[C@]4(C)[C@@]3(F)C(O)C[C@@]21C` (some centres not stated), the inhibition in [2] was -9.91% (inactive).
